“And” between values parts separate entries of the source, which are not always exact repeats. Identical values can stand only once. Results filed as inconclusive are left out. The source made the active and inactive calls. The call rests on the fitted dose curve; in most records, active means well fitted curve in the direction sought with a large enough effect; inconclusive means small, poorly fitted or top-dose-only effect, or another doubt; inactive means no such curve, though single readings can be large; an effect the other way counts as inactive or inconclusive.
Columns and labels:
[1] = tested on: Es-2; assay: Primary qHTS to identify gynecologic anti-cancer compounds using libraries of approved drugs and bioactive compounds (AID 1345084); conditions: Gynecologic cancer cell panel viability, ATPlite luminescence, 48 h; series mostly up to 57.5 µM; further: nearly all actives have a fitted effect of over 55% in size
In short: (§1)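 Five-point cytotoxicity, 48 h drug exposure at 37 C, 5% CO2, on cells seeded 16 h beforehand. ATP content read by ATPlite luminescence.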

[2] = tested on: HeLa; assay: as above; conditions: Gynecologic cancer cell panel viability, ATPlite luminescence, 48 h; series mostly up to 57.5 µM
In short: as §1

[3] = tested on: Hek293T; assay: as above; conditions: Gynecologic cancer cell panel viability, ATPlite luminescence, 48 h, control line for the selectivity index; series mostly up to 57.5 µM
In short: as §1

[4] = tested on: JEG-3; assay: as above; conditions: Gynecologic cancer cell panel viability, ATPlite luminescence, 48 h; series mostly up to 57.5 µM
In short: as §1

[5] = tested on: OV90; assay: as above; conditions: Gynecologic cancer cell panel viability, ATPlite luminescence, 48 h; series mostly up to 57.5 µM
In short: as §1

[6] = tested on: PA-1; assay: as above; conditions: Gynecologic cancer cell panel viability, ATPlite luminescence, 48 h; series mostly up to 57.5 µM
In short: as §1

[7] = tested on: SKOV3; assay: as above; conditions: Gynecologic cancer cell panel viability, ATPlite luminescence, 48 h; series mostly up to 57.5 µM
In short: as §1

[8] = tested on: Tov-21-G; assay: as above; conditions: Gynecologic cancer cell panel viability, ATPlite luminescence, 48 h; series mostly up to 57.5 µM
In short: as §1

[9] = tested on: Tov112D; assay: as above; conditions: Gynecologic cancer cell panel viability, ATPlite luminescence, 48 h; series mostly up to 57.5 µM
In short: as §1

[10] = Drug repurposing screens with cells derived from glioblastoma tumor samples (AID 1345199); conditions: GBM patient neurospheres viability, ATP luminescence, 48 h; further: nearly all actives have a fitted effect of over 40% in size
In short: (§2)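 Four patient lines of CD133+ GBM neurospheres were screened at several concentrations; hits were retested in those lines plus three slower-growing GBM lines, using 48-hour treatment and ATP-based viability.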

[11] = tested on: astro; assay: as above; conditions: viability, ATP luminescence, 48 h; series mostly up to 45.9 µM
In short: as §2

[12] = at 45.9 µM (top of the series), tumour line B
[13] = at 45.9 µM (top of the series), tumour line D
On the % scale 0 is the no-effect control and ±100 the full control effect; potency means the concentration at half of the fitted maximal effect.

ClCc1cccc(Cl)c1
inactive: Potency [1] | Potency [2] | Potency [3] | Potency [4] | Potency [5] | Potency [6] | Potency [7] | Potency [8] | Potency [9]

COc1ccc2[nH]cc(CCN(C(C)C)C(C)C)c2c1
inactive: Potency [1] | Potency [2] | Potency [3] | Potency [4] | Potency [5] | Potency [6] | Potency [7] | Potency [8] | Potency [9] | activity, negative = cell killing ([10]; at 108 µM (top of the series), tumour line B) -6.42% | activity, negative = cell killing ([10]; at 108 µM (top of the series), tumour line D) -9.85% | Potency [11]
active: Potency ([10]; tumour line A) 44.7 µM

CN1C[C@@H](NS(=O)(=O)N(C)C)C[C@@H]2c3cccc4c3c(cn4C)C[C@H]21
inactive: Potency [1] | Potency [2] | Potency [3] | Potency [4] | Potency [5] | Potency [6] | Potency [7] | Potency [8] | Potency [9] | activity, negative = cell killing [10, 12] -15.4% | activity, negative = cell killing [10, 13] -25.6% | Potency [11]
active: Potency ([10]; tumour line A) 10 µM

CCN(CC)CCOC(=O)C(C)(c1ccccc1)c1ccccc1
active: Potency ([10]; tumour line A) 10 µM
inactive: Potency [1] | Potency [2] | Potency [3] | Potency [4] | Potency [5] | Potency [6] | Potency [7] | Potency [8] | Potency [9] | activity, negative = cell killing [10, 12] -27.8%

O=C1CN2CCOC2(c2ccccc2Cl)c2cc(Cl)ccc2N1 (configuration not stated)
inactive: Potency [1] | Potency [2] | Potency [3] | Potency [4] | Potency [5] | Potency [6] | Potency [7] | Potency [8] | Potency [9]

O=c1[nH]c2cc(Cl)ccc2n1C1CCNCC1
inactive: Potency [1] | Potency [2] | Potency [3] | Potency [4] | Potency [5] | Potency [6] | Potency [7] | Potency [8] | Potency [9]

C[C@]12CC[C@H]3[C@@H](CCC4=CC(=O)CC[C@@H]43)[C@@H]1CC[C@@H]2O
inactive: Potency [1] | Potency [3] | Potency [4] | Potency [5] | Potency [7] | Potency [8] | Potency [9] | activity, negative = cell killing [10, 12] 2.47% and -10.2%
active: Potency [2] 2.24 µM | Potency [6] 10 µM

Oc1ccc([C@H]2CNCc3c2ccc(O)c3O)cc1O
inactive: Potency [1] | Potency [2] | Potency [3] | Potency [4] | Potency [5] | Potency [6] | Potency [7] | Potency [8] | Potency [9] | activity, negative = cell killing [10, 12] -19.9% | activity, negative = cell killing [10, 13] -11.1% | activity, negative = cell killing ([10]; at 46 µM (top of the series), tumour line A) -27.2% | Potency [11]

C[C@]12CC[C@H](O)CC1=CC[C@@H]1[C@@H]2CC[C@]2(C)C(=O)CC[C@@H]12
inactive: Potency [1] | Potency [3] | Potency [4] | Potency [5] | Potency [6] | Potency [7] | Potency [8] | Potency [9] | activity, negative = cell killing [10, 12] -4.02%
active: Potency [2] 14.1 µM | Potency ([10]; tumour line A) 22.4 µM

O=C(CBr)Nc1ccc(Cl)cc1C(=O)c1ccccc1F
inactive: Potency [1] | Potency [2] | Potency [3] | Potency [4] | Potency [5] | Potency [6] | Potency [7] | Potency [8] | Potency [9]

Reference: PubChem BioAssay (NCATS)
